Test results: PubChem BioAssay (Tox21)
Results filed as inconclusive are left out. The source made the active and inactive calls. Unless noted, calls follow the shape of the full dose curve.

Legend:
[1] = biological target: Gonadotropin-releasing hormone receptor (Homo sapiens) (UniProt P30968); test: Human gonadotropin-releasing hormone receptor (GnRHR) small molecule agonists, calcium flux assay in GnRHR-HEK293 cells (AID 1920063); also: nearly all actives have a fitted effect of over 35% in size
Gonadotropin-releasing hormone receptor (Homo sapiens), sequence (P30968 whole entry, looked up): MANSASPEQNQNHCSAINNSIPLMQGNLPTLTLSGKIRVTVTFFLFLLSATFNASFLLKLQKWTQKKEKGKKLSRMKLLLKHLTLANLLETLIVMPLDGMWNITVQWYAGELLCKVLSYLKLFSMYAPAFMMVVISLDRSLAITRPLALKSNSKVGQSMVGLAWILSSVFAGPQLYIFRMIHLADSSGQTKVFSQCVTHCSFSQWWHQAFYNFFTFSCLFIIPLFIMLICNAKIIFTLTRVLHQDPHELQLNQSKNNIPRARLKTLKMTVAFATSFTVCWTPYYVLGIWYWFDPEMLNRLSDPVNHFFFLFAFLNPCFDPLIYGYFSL
Summary of the method: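 Compounds dissolved in DMSO are pin-transferred onto dye-loaded GnRHR-HEK293 cells, which were seeded 18 h before at 37 C/5% CO2. Calcium signal is read as fluorescence intensity at 1 s intervals for 3 min.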

[2] = biological target: KiSS-1 receptor (Homo sapiens) (UniProt Q969F8); test: Human kisspeptin (KISS1R) small molecule agonists, calcium flux assay in KISS1R-HEK293 cells (AID 1920064; active = well fitted activation curve with a large enough effect in the repeat runs)
KiSS-1 receptor (Homo sapiens), sequence (Q969F8 whole entry, looked up): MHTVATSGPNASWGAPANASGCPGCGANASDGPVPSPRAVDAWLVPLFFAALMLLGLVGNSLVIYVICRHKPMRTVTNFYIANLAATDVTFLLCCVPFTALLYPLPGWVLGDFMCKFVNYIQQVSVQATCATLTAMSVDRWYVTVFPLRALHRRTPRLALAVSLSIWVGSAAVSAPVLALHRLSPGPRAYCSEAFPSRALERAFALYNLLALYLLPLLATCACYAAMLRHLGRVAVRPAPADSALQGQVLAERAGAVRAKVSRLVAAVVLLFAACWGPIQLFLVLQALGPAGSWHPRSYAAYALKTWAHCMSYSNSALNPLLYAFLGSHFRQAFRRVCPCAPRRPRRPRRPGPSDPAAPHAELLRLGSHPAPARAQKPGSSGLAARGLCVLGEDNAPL
Summary of the method: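 Cell line: HEK293, stable human KISS1R. Dye loading 1 h at 37 C after 18 h culture. Read: kinetic fluorescence, 480/540 nm, 3 min at 1 s intervals.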

[3] = G protein-coupled receptor (GPCR) small molecule agonists, calcium flux assay: HEK293 wild type cell line counter screen (AID 1920065)
Summary of the method: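 Tox21 10K compounds, 15 concentrations each in triplicate, pin-transferred in DMSO onto dye-loaded cells; kinetic read at 480/540 nm for 3 min, 1 s intervals.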

[4] = p53 small molecule agonists, cell-based qHTS assay with human liver microsomes (AID 1963577);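 also: p53 response element beta-lactamase reporter cells with liver microsomes plus NADPH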
Summary of the method: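 Steps: plate p53RE-bla cells, incubate 5 h at 37 C; add compound in DMSO; add microsomes (0.5 mg/mL final) and NADPH (0.5 mg/mL final); incubate 16 h at 37 C; add LiveBLAzer, 2 h RT; read fluorescence.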

[5] = p53 small molecule agonists, cell-based qHTS assay with rat liver microsomes (AID 1963578)
Summary of the method: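 Metabolic activation is supplied by rat liver microsomes with NADPH (each 0.5 mg/mL final). p53RE-bla cells incubate with compound 16 h at 37 C; reporter activity is measured by LiveBLAzer fluorescence.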

[6] = p53 small molecule agonists, cell-based qHTS assay with human liver microsomes: qHTS cell viability counter screen (AID 1963579); also: nearly all actives have a fitted effect of over 45% in size
Summary of the method: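 After the 460/530 nm beta-lactamase read, CellTiter-Glo was added to the same wells and luminescence measured after 30 min at room temperature, giving viability of p53RE-bla cells treated 16 h with compounds plus microsomes and NADPH.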

[7] = p53 small molecule agonists, cell-based qHTS assay with rat liver microsomes: qHTS cell viability counter screen (AID 1963580); also: nearly all actives have a fitted effect of over 45% in size
Summary of the method: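 Cytotoxicity counter screen: intracellular ATP read by CellTiter-Glo luminescence in the p53 reporter wells. HCT-116 p53RE-bla cells were treated for 16 h at 37 C alongside rat liver microsomes and NADPH, each 0.5 mg/mL final.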

[8] = p53 small molecule agonists, cell-based qHTS assay: qHTS cell viability counter screen (AID 1963581); also: nearly all actives have a fitted effect of over 45% in size
Summary of the method: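 ATP content measured by luminescence in HCT-116 p53RE-bla cells treated 16 h at 37 C, same wells as the reporter screen.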

[9] = p53 small molecule agonists, cell-based qHTS assay (AID 1963582; active = well fitted activation curve with a large enough effect in the signal ratio in the repeat runs, not every such curve was filed as active; the % refers to the signal ratio)
Summary of the method: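 16 h compound exposure (37 C) of p53 response element–bla cells, preceded by 5 h recovery at 37 C/5% CO2; read-out via LiveBLAzer B/G FRET substrate, 2 h RT, fluorescence intensity.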

[10] = biological target: 5-hydroxytryptamine receptor 2A (Homo sapiens) (UniProt P28223); test: 5-hydroxytryptamine receptor 2A (HTR2A) small molecule agonists, cell-based qHTS assay (AID 1963587); also: nearly all actives have a fitted effect of over 30% in size
5-hydroxytryptamine receptor 2A (Homo sapiens), sequence (P28223 whole entry, looked up): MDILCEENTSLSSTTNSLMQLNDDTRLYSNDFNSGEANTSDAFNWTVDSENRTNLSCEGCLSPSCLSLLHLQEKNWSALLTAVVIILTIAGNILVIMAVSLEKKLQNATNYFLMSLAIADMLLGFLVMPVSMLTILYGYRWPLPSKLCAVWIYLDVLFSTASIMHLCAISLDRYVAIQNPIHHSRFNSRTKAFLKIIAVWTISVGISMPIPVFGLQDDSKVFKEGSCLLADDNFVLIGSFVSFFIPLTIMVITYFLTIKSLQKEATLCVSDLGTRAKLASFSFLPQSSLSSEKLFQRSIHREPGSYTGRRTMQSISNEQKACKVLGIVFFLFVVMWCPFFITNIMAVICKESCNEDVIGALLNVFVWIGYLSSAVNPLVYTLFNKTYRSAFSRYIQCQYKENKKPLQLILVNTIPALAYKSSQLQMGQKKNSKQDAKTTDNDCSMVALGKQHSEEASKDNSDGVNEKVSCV
Summary of the method: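 Kinetic calcium-flux fluorescence (2 min, 1 sec intervals) after compound addition in agonist mode. HTR2A-CHO cells were cultured 18 h, then dye-loaded 1 h at 37 C.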

[11] = biological target: Muscarinic acetylcholine receptor M1 (Homo sapiens) (UniProt P11229); test: Cholinergic receptor muscarinic 1 (CHRM1) small molecule antagonists, cell-based qHTS assay (AID 1963588); also: nearly all actives have a fitted effect of over 40% in size
Muscarinic acetylcholine receptor M1 (Homo sapiens), sequence (P11229 whole entry, looked up): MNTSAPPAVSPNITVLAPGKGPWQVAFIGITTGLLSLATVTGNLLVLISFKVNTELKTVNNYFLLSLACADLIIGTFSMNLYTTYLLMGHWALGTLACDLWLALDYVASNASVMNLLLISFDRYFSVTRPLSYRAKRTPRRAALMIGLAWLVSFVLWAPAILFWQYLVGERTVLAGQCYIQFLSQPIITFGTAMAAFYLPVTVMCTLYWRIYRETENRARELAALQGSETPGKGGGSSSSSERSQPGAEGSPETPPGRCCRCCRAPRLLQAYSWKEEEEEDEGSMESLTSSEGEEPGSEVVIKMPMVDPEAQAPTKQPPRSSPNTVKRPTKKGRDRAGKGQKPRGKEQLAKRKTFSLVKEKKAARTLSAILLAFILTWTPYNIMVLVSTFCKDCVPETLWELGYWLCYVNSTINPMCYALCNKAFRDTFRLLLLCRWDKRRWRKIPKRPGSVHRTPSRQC
Summary of the method: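 Compounds were tested at 15 concentrations in three independent runs. Dye-loaded CHRM1-CHO cells were exposed 5 min at room temperature before stimulation by acetylcholine added at 50nM. Intracellular calcium was read kinetically on FDSS for 3 min.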

[12] = biological target: Muscarinic acetylcholine receptor M1 (Homo sapiens) (UniProt P11229); test: Cholinergic receptor muscarinic 1 (CHRM1) small molecule agonists, cell-based qHTS assay (AID 1963589); also: nearly all actives have a fitted effect of over 35% in size
Summary of the method: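 Homogeneous fluorescence calcium flux, agonist mode. Human M1-expressing CHO cells; compound dosed at 15 concentrations, three independent runs; signal sampled every 1 sec.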

[13] = cAMP Responsive Elements (CRE) small molecule agonists, cell-based qHTS assay (AID 1963590)
Summary of the method: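 HEK 293T cells stably bearing CRE-bla were plated at 2,000 cells per well and rested 18 h. Compounds, positive controls or DMSO were added for 3 h at 37 C. LiveBLAzer B/G substrate was then loaded for 2 h at room temperature.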

[14] = cAMP Responsive Elements (CRE) small molecule antagonists, cell-based qHTS assay (AID 1963591; active = well fitted inhibition curve with a large enough effect in the signal ratio in the repeat runs, not every such curve was filed as active; the % refers to the signal ratio)
Summary of the method: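 First, CRE-bla HEK293T cells settled 18 h at 37 C. Next, compound and 0.25 uM final NKH477 were applied for 3 h. Last, LiveBLAzer B/G substrate was loaded for 2 h at room temperature.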

[15] = biological target: Beta-2 adrenergic receptor (Homo sapiens) (UniProt P07550); test: Adrenergic beta2 receptor (ADRB2) small molecule antagonists, cell-based qHTS assay (AID 1963592); also: series mostly up to about 92 µM; nearly all actives have a fitted effect of over 50% in size
Beta-2 adrenergic receptor (Homo sapiens), sequence (P07550 whole entry, looked up): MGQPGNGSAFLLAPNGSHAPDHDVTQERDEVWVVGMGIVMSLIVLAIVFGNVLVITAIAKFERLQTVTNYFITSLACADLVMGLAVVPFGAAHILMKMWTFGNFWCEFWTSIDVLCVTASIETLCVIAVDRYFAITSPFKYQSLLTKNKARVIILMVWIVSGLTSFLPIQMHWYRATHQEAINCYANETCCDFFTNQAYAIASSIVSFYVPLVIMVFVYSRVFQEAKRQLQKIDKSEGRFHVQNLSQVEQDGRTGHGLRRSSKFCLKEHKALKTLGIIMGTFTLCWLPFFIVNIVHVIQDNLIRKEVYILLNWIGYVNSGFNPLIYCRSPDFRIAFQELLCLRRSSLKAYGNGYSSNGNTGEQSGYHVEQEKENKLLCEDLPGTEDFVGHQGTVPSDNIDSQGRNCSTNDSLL
Summary of the method: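 Assay format: CHO-ADRB2 cells, 18-20hr seeding at 37C/5% CO2, then compound plus 1nM isoproterenol agonist mix for 0.5hr RT. Homogeneous time-resolved fluorescence cAMP detection after 1hr, expressed as 665/615 nm ratio.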

[16] = biological target: Beta-2 adrenergic receptor (Homo sapiens) (UniProt P07550); test: Adrenergic beta2 receptor (ADRB2) small molecule agonists, cell-based qHTS assay (AID 1963593);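 also: CHO cells stably overexpressing human ADRB2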
Summary of the method: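 CHO cells stably over-expressing ADRB2 were plated overnight at 37C, then dosed with compounds plus a stimulation mix containing 100uM IBMX and 25uM Ro-20-1724 for 0.5hr at room temperature. cAMP was measured by HTRF competition, 1hr.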

[17] = biological target: D(2) dopamine receptor (Homo sapiens) (UniProt P14416); test: Dopamine D2 receptor (DRD2) small molecule agonists, cell-based qHTS assay (AID 1963594); also: nearly all actives have a fitted effect of over 35% in size
D(2) dopamine receptor (Homo sapiens), sequence (P14416 whole entry, looked up): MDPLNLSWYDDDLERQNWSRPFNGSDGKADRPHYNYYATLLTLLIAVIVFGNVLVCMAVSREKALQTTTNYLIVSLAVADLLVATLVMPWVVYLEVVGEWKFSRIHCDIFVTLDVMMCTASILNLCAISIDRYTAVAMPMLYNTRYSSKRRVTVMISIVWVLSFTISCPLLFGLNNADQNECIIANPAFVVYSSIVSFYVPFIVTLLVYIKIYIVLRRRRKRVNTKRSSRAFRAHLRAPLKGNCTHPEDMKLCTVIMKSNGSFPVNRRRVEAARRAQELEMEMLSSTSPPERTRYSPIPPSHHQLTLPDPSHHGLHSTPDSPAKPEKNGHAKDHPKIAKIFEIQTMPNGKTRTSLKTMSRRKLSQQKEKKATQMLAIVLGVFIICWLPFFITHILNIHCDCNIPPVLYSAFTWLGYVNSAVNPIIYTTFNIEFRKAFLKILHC
Summary of the method: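 cAMP accumulation in DRD2-HEK293 cells measured by HTRF after 1 h detection; compounds added 10 min before NKH477 (200nM […]) forskolin-analogue stimulation, 30 min at room temperature, with Ro20-1724 present at 0.1 mM final.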

[18] = biological target: D(2) dopamine receptor (Homo sapiens) (UniProt P14416); test: Dopamine D2 receptor (DRD2) small molecule antagonists, cell-based qHTS assay (AID 1963595; active = well fitted inhibition curve with a large enough effect in the signal ratio in the repeat runs, with a control signal flat; the % refers to the signal ratio)
Summary of the method: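 HEK293 cells stably expressing DRD2, preincubated with 0.1 mM Ro20-1724 and compounds 10 min, were stimulated with 200 nM NKH477 plus 12 nM quinpirole for 30 min at room temperature; cAMP measured by HTRF (665/620 nm).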

[19] = biological target: 5-hydroxytryptamine receptor 2A (Homo sapiens) (UniProt P28223); test: 5-hydroxytryptamine receptor 2A (HTR2A) small molecule antagonists, cell-based qHTS assay (AID 1963586); also: nearly all actives have a fitted effect of over 45% in size
Summary of the method: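 CHO cells stably expressing human HTR2A were plated for 18 h at 37 C, then loaded with calcium dye for 1 h. Compounds were preincubated 5 min at room temperature before DOI (4 nM solution) was added. Kinetic fluorescence was read for 3 min.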

Measured: Potency

BrCCc1ccccc1
not listed: [19]
inactive: all other assays above

Cc1ccc(N)cc1
not listed: [8]
inactive: all other assays above

O=C(O)c1cc(Oc2ccc(C(F)(F)F)cc2Cl)ccc1[N+](=O)[O-]
not listed: [4] | [5] | [9] | [13]
inactive: all other assays above

ClCCN1CCOCC1
not listed: [12] | [16]
inactive: all other assays above

N#CC(c1ccccc1)c1ccccc1
not listed: [5] | [16]
inactive: all other assays above

Cn1c(N)nc2c3cccnc3ccc21
not listed: [10]
inactive: all other assays above
